Measurements taken from PubChem BioAssay AID1159580 (chemical genetic matrix, 2015).
The campaign covered roughly 5,500 compounds. About 2,000 (36%) were called active. About 18% were inconclusive and are not listed. Rule as the data show it: active = normalized growth mostly below about 0.91 (no sharp cut-off); inconclusive = no clear call, values can overlap the other calls; inactive = mostly above about 0.92. The list shows a part of the results.

Test: chemical genetic growth profiling, strain panel (AID 1159580);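 also: tested at 20 µM; growth read once vehicle control cultures reached saturation at 30 °C; 1 = growth at the plate median or of vehicle wells; lower values mean less growth of the strain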
Details: growth OD
[1] = S. cerevisiae deletion strains, locus YAR019C, strain CDC15, active compounds read low
[2] = S. cerevisiae deletion strains, locus YBL105C, strain PKC1, active compounds read low
[3] = S. cerevisiae deletion strains, locus YBR135W, strain CKS1, active compounds read low
[4] = S. cerevisiae deletion strains, locus YBR136W, strain MEC1, active compounds read low
[5] = S. cerevisiae deletion strains, locus YBR160W, strain CDC28, active compounds read low
[6] = S. cerevisiae deletion strains, locus YDL017W, strain CDC7, active compounds read low
[7] = S. cerevisiae deletion strains, locus YDL028C, strain MPS1, active compounds read low
[8] = S. cerevisiae deletion strains, locus YDL101C, strain DUN1, active compounds read low
[9] = S. cerevisiae deletion strains, locus YDL108W, strain KIN28, active compounds read low
[10] = S. cerevisiae deletion strains, locus YDL132W, strain cdc53, active compounds read low
[11] = S. cerevisiae deletion strains, locus YDL214C, strain PRR2, active compounds read low
[12] = S. cerevisiae deletion strains, locus YDR052C, strain DBF4, active compounds read low
[13] = S. cerevisiae deletion strains, locus YDR054C, strain cdc34, active compounds read low
[14] = S. cerevisiae deletion strains, locus YDR226W, strain ADK1, active compounds read low
[15] = S. cerevisiae deletion strains, locus YDR477W, strain SNF1, active compounds read low
[16] = S. cerevisiae deletion strains, locus YER123W, strain YCK3, active compounds read low
[17] = S. cerevisiae deletion strains, locus YER133W, strain GLC7, active compounds read low
[18] = S. cerevisiae deletion strains, locus YFL009W, strain cdc4, active compounds read low
[19] = S. cerevisiae deletion strains, locus YFL029C, strain CAK1, active compounds read low
[20] = S. cerevisiae deletion strains, locus YFR003C, strain YPI1, active compounds read low
[21] = S. cerevisiae deletion strains, locus YFR019W, strain FAB1, active compounds read low
[22] = S. cerevisiae deletion strains, locus YFR028C, strain CDC14, active compounds read low
[23] = S. cerevisiae deletion strains, locus YGR040W, strain KSS1, active compounds read low
[24] = S. cerevisiae deletion strains, locus YGR052W, strain FMP48, active compounds read low
[25] = S. cerevisiae deletion strains, locus YGR092W, strain DBF2, active compounds read low
[26] = S. cerevisiae deletion strains, locus YHR030C, strain SLT2, active compounds read low
[27] = S. cerevisiae deletion strains, locus YHR079C, strain IRE1, active compounds read low
[28] = S. cerevisiae deletion strains, locus YHR082C, strain KSP1, active compounds read low
[29] = S. cerevisiae deletion strains, locus YHR205W, strain SCH9, active compounds read low
[30] = S. cerevisiae deletion strains, locus YIL147C, strain SLN1, active compounds read low
[31] = S. cerevisiae deletion strains, locus YJL095W, strain BCK1, active compounds read low
[32] = S. cerevisiae deletion strains, locus YJL128C, strain PBS2, active compounds read low
[33] = S. cerevisiae deletion strains, locus YJL157C, strain FAR1, active compounds read low
[34] = S. cerevisiae deletion strains, locus YJR016C, strain ILV3, active compounds read low
[35] = S. cerevisiae deletion strains, locus YJR066W, strain TOR1 (second series), active compounds read low
[36] = S. cerevisiae deletion strains, locus YJR066W, strain TOR1, active compounds read low
[37] = S. cerevisiae deletion strains, locus YKL048C, strain ELM1, active compounds read low
[38] = S. cerevisiae deletion strains, locus YKL067W, strain YNK1, active compounds read low
[39] = S. cerevisiae deletion strains, locus YKL101W, strain HSL1, active compounds read low
[40] = S. cerevisiae deletion strains, locus YKL193C, strain SDS22, active compounds read low
[41] = S. cerevisiae deletion strains, locus YKL203C, strain TOR2, active compounds read low
[42] = S. cerevisiae deletion strains, locus YLR113W, strain HOG1, active compounds read low
[43] = S. cerevisiae deletion strains, locus YLR133W, strain CKI1, active compounds read low
[44] = S. cerevisiae deletion strains, locus YLR403W, strain SFP1, active compounds read low
[45] = S. cerevisiae deletion strains, locus YML070W, strain DAK1, active compounds read low
[46] = S. cerevisiae deletion strains, locus YMR001C, strain CDC5, active compounds read low
[47] = S. cerevisiae deletion strains, locus YMR205C, strain PFK2 (second series), active compounds read low
[48] = S. cerevisiae deletion strains, locus YMR277W, strain FCP1, active compounds read low
[49] = S. cerevisiae deletion strains, locus YNL006W, strain LST8, active compounds read low
[50] = S. cerevisiae deletion strains, locus YNL020C, strain ARK1, active compounds read low
[51] = S. cerevisiae deletion strains, locus YNL161W, strain CBK1, active compounds read low
[52] = S. cerevisiae deletion strains, locus YNL183C, strain NPR1, active compounds read low
[53] = S. cerevisiae deletion strains, locus YNL207W, strain RIO2, active compounds read low
[54] = S. cerevisiae deletion strains, locus YNL222W, strain SSU72, active compounds read low
[55] = S. cerevisiae deletion strains, locus YNL307C, strain MCK1 (second series), active compounds read low
[56] = S. cerevisiae deletion strains, locus YOL078W, strain AVO1, active compounds read low
[57] = S. cerevisiae deletion strains, locus YOL136C, strain PFK27, active compounds read low
[58] = S. cerevisiae deletion strains, locus YOR061W, strain CKA2, active compounds read low
[59] = S. cerevisiae deletion strains, locus YOR119C, strain RIO1, active compounds read low
[60] = S. cerevisiae deletion strains, locus YOR231W, strain MKK1, active compounds read low
[61] = S. cerevisiae deletion strains, locus YOR329C, strain SCD5, active compounds read low
[62] = S. cerevisiae deletion strains, locus YPL031C, strain PHO85, active compounds read low
[63] = S. cerevisiae deletion strains, locus YPL153C, strain RAD53, active compounds read low
[64] = S. cerevisiae deletion strains, locus YPL204W, strain HRR25, active compounds read low
[65] = S. cerevisiae deletion strains, locus YPL209C, strain IPL1, active compounds read low
[66] = S. cerevisiae deletion strains, locus YPL256C, strain CLN2, active compounds read low
[67] = S. cerevisiae deletion strains, locus YPR025C, strain CCL1, active compounds read low
[68] = S. cerevisiae deletion strains, locus YPR106W, strain ISR1, active compounds read low
[69] = S. cerevisiae deletion strains, locus YPR111W, strain DBF20, active compounds read low
[70] = S. cerevisiae deletion strains, strain NNK1, active compounds read low
[71] = S. cerevisiae deletion strains, strain TSCII, active compounds read low
[72] = S. cerevisiae deletion strains, locus YDR150W, strain NUM1, active compounds read low
[73] = S. cerevisiae deletion strains, locus YNL153C, strain GIM3, active compounds read low
[74] = S. cerevisiae deletion strains, locus YPL055C, strain LGE1, active compounds read low

Measured: normalized growth

O=C1/C(=C/c2ccccn2)CCc2ccccc21
inactive: [1] 0.923 | [2] 0.944 | [3] 0.95 | [4] 0.929 | [5] 0.957 | [6] 0.954 | [7] 0.94 | [8] 0.948 | [9] 0.936 | [10] 0.936 | [11] 0.927 | [12] 0.96 | [13] 0.937 | [14] 0.948 | [15] 0.897 | [16] 0.814 | [17] 0.897 | [18] 0.929 | [19] 0.912 | [20] 0.954 | [21] 0.951 | [22] 0.935 | [23] 0.837 | [24] 0.919 | [25] 0.813 | [26] 0.88 | [27] 0.869 | [28] 0.921 | [29] 0.878 | [30] 0.939 | [31] 0.863 | [32] 0.937 | [33] 0.939 | [34] 0.94 | [35] 0.633 | [36] 0.855 | [37] 0.952 | [38] 0.928 | [39] 0.922 | [40] 0.937 | [41] 0.912 | [43] 0.935 | [44] 0.869 | [45] 0.896 | [46] 0.944 | [47] 0.948 | [48] 0.939 | [49] 0.967 | [50] 0.948 | [51] 0.941 | [52] 0.84 | [53] 0.943 | [54] 0.942 | [55] 0.913 | [56] 0.935 | [57] 0.919 | [58] 0.934 | [59] 0.91 | [60] 0.875 | [61] 0.948 | [62] 0.874 | [63] 0.883 | [64] 0.862 | [65] 0.944 | [66] 0.861 | [67] 0.945 | [68] 0.96 | [69] 0.955 | [70] 0.967 | [71] 0.93
active: [42] 0.742

Oc1ccc(-c2nc(-c3ccc(F)cc3)c(-c3ccncc3)[nH]2)cc1
inactive: S. cerevisiae deletion strains, locus YAL040C, strain CLN3, active compounds read low 0.975 | S. cerevisiae deletion strains, locus YCL061C, strain MRC1 (second series), active compounds read low 1.01 | [72] 1 | S. cerevisiae deletion strains, locus YER002W, strain NOP16, active compounds read low 1 | S. cerevisiae deletion strains, locus YMR307W, strain GAS1, active compounds read low 1.02 | [73] 0.999 | S. cerevisiae deletion strains, locus YNL175C, strain NOP13, active compounds read low 1.03 | S. cerevisiae deletion strains, locus YNL197C, strain WHI3, active compounds read low 1.02 | S. cerevisiae deletion strains, locus YNL224C, strain SQS1, active compounds read low 1.02 | S. cerevisiae deletion strains, locus YOR083W, strain WHI5 (second series), active compounds read low 1.03 | [74] 1.02

O=S(=O)(CS(=O)(=O)Oc1ccc(Cl)c(Cl)c1)Oc1ccc(Cl)c(Cl)c1
inactive: [1] 0.95 | [2] 0.944 | [3] 0.947 | [4] 0.946 | [5] 0.946 | [6] 0.937 | [7] 0.946 | [8] 0.971 | [9] 0.937 | [10] 0.968 | [11] 0.986 | [12] 0.937 | [13] 0.932 | [14] 0.913 | [15] 0.966 | [16] 0.989 | [17] 0.969 | [18] 0.931 | [19] 0.95 | [20] 0.944 | [21] 0.946 | [22] 0.97 | [23] 0.983 | [24] 1.02 | [25] 0.905 | [27] 0.918 | [28] 1.03 | [29] 0.756 | [30] 0.943 | [31] 0.935 | [32] 0.969 | [33] 0.959 | [34] 0.951 | [35] 0.994 | [36] 1.03 | [37] 0.963 | [38] 0.983 | [39] 0.981 | [40] 0.944 | [41] 1.05 | [42] 0.962 | [43] 0.961 | [44] 0.823 | [45] 0.991 | [46] 0.94 | [47] 0.972 | [48] 0.949 | [49] 0.967 | [50] 0.955 | [51] 0.949 | [52] 1.09 | [53] 0.941 | [54] 0.955 | [55] 0.961 | [56] 0.946 | [57] 0.949 | [58] 0.984 | [59] 1.05 | [60] 1.07 | [61] 0.951 | [62] 0.948 | [63] 0.974 | [64] 0.945 | [65] 0.949 | [66] 0.945 | [67] 0.956 | [68] 0.942 | [69] 0.938 | [70] 0.956 | [71] 0.945
active: [26] 0.85

O=S(=O)(Oc1cc(Cl)cc(Cl)c1)c1cccc(S(=O)(=O)Oc2cc(Cl)cc(Cl)c2)c1
inactive: S. cerevisiae deletion strains, locus YAL013W, strain DEP1, active compounds read low 1.01 | S. cerevisiae deletion strains, locus YBR229C, strain ROT2, active compounds read low 1.01 | S. cerevisiae deletion strains, locus YCL061C, strain MRC1, active compounds read low 1.01 | [8] 1.01 | S. cerevisiae deletion strains, locus YDL134C, strain PPH21, active compounds read low 1.01 | [72] 1 | S. cerevisiae deletion strains, locus YEL061C, strain CIN8, active compounds read low 1.01 | S. cerevisiae deletion strains, locus YGR078C, strain PAC10, active compounds read low 1.02 | [26] 1.04 | S. cerevisiae deletion strains, locus YHR087W, strain rtc3, active compounds read low 0.996 | S. cerevisiae deletion strains, locus YJR043C, strain POL32, active compounds read low 1 | S. cerevisiae deletion strains, locus YJR075W, strain HOC1, active compounds read low 0.988 | S. cerevisiae deletion strains, locus YLR039C, strain RIC1, active compounds read low 1.1 | S. cerevisiae deletion strains, locus YLR058C, strain SHM2 (second series), active compounds read low 0.998 | S. cerevisiae deletion strains, locus YLR085C, strain ARP6, active compounds read low 1.06 | S. cerevisiae deletion strains, locus YLR262C, strain YPT6, active compounds read low 1.02 | S. cerevisiae deletion strains, locus YML094W, strain GIM5, active compounds read low 1.01 | S. cerevisiae deletion strains, locus YMR219W, strain ESC1, active compounds read low 0.998 | S. cerevisiae deletion strains, locus YMR263W, strain SAP30, active compounds read low 0.992 | [73] 1.01 | S. cerevisiae deletion strains, locus YNL298W, strain CLA4 (second series), active compounds read low 1.07 | S. cerevisiae deletion strains, locus YNL322C, strain KRE1, active compounds read low 1.01 | S. cerevisiae deletion strains, locus YNR030W, strain Alg12, active compounds read low 1.01 | S. cerevisiae deletion strains, locus YOL006C, strain TOP1, active compounds read low 1.06 | [74] 1.01 | S. cerevisiae deletion strains, locus YPL241C, strain CIN2, active compounds read low 1.03 | S. cerevisiae deletion strains, locus YPR135W, strain CTF4, active compounds read low 1.01 | S. cerevisiae strains, strain wild type, active compounds read low 1.04
